Experimental data taken from PubChem BioAssay (Tox21).
Records with an inconclusive call do not appear. Unmarked numbers belong to inactive results. Activity calls are given as the source filed them. The call rests on the fitted dose curve; in most records, active means well fitted activation curve with a large enough effect in the repeat runs; inconclusive means weak or mixed curves; inactive means no such curve, though single readings can be large or run the other way.

test: qHTS assay for small molecules that induce genotoxicity in human embryonic kidney cells expressing luciferase-tagged ATAD5 (AID 651632); conditions: HEK293T ATAD5-luciferase induction, 16 h; series mostly up to 83.3 µM; activation: at the top concentration; further: nearly all actives have a fitted effect of over 15% in size
From the text: U.S. Tox21 Program National Center for Advancing Translational Sciences [NCATS] NIH Chemical Genomics Center [NCGC] U.S. Environmental Protection Agency [EPA] National Institutes of Environmental Health Sciences [NIEHS] National Toxicology Program [NTP] U.S. Food and Drug Administration [FDA] Tox21 Assay Overview: As cancer cells divide rapidly and during every cell division they need to duplicate their genome by DNA replication. The failure to do so results in the cancer cell death. Based on this concept, many chemotherapeutic agents were developed but have limitations such as low efficacy and severe side effects etc. A new cell based assay was developed to find the compounds that effectively block DNA replication either by directly damaging DNA or by inhibiting other cellular mechanisms. Enhanced Level of Genome Instability Gene 1 (ELG1; human ATAD5) protein levels increase in response to various types of DNA damage. Using a luciferase reporter-gene tagged with ATAD5, a cell-based assay [developed by Kyungjae Myung, NHGRI, NIH] was used to measure the induction of ATAD5 in human embryonic kidney cells (HEK293T). So, increase in luciferase activity can be used to identify the compounds that cause genetic stress.
Tox21 Assay Protocol Summary: For genotoxicity screening, 2,000 cells in 5 uL/well were dispensed into white, solid-bottom 1536-well plates using a Multidrop Combi (Thermo Scientific) dispenser. Following transfer of 23 nL compound or DMSO vehicle by a pin tool, the plates were incubated 16 hr at 37C and 5% CO2. 5 ul Amplite (AAT Bioquest, Inc.) was then added to each plate and following 30 min incubation at room temperature, luciferase activity was quantified on a ViewLux CCD-based plate reader.
On the % scale 0 is the no-effect control and ±100 the full control effect.

Structure (SMILES)	activation	Potency
NNC(=O)c1cccnc1	-2.3% [at 95.3 µM]	–
CCCN(CC1CC1)c1c([N+](=O)[O-])cc(C(F)(F)F)cc1[N+](=O)[O-]	-0.506%	–
O=S1(=O)OC(c2cc(Br)c(O)c(Br)c2)(c2cc(Br)c(O)c(Br)c2)c2ccccc21	-13.3%	–
c1ccoc1	1%	–
Cn1cc[n+](C)c1 (tested in a mixture with another compound)	2.57% [at 95.3 µM]	–
NS(=O)(=O)C(F)(F)C(F)(F)C(F)(F)C(F)(F)C(F)(F)C(F)(F)C(F)(F)C(F)(F)F	-7.52%	–
Brc1ccccc1	0.263%	–
COCCOCCO	3.51%	–
NC(=O)CI	0.958% [at 95.3 µM]	–
[O-][Cl+]O	-1.34%	–
CC(=O)c1cc2c(cc1C)C(C)(C)C(C)CC2(C)C (stereo not given)	-6.68%	–
O=[N+]([O-])c1ccc(F)c([N+](=O)[O-])c1	–	inactive
COC1=CC(=O)O[C@@H](CCc2ccccc2)C1	2.43% [at 95.3 µM]	–
C/C=C/C=O	-3.96%	–
C=COC(C)=O	0.648% [at 95.3 µM]	–
CCCCc1c(C)nc(NCC)nc1OS(=O)(=O)N(C)C	-8.99%	–
ClCc1ccccc1	-2.36%	–
Nc1ccc(N=Nc2ccc(-c3ccc(N=Nc4c(S(=O)(=O)O)cc5cc(S(=O)(=O)O)c(N=Nc6ccccc6)c(O)c5c4N)cc3)cc2)c(N)c1	-3.02%	–
CC(=O)CCC(C)=O	-2.46% [at 95.3 µM]	–
CC1C(=O)C[C@]2(C(C)C)C[C@H]12 (stereo not given in full)	-2.25%	–

Structure (SMILES)	activation	Potency
NC(=O)C(Cl)(Cl)Cl	4.63% [at 95.3 µM]	–
CC(C)(C)c1cc([N+](=O)[O-])cc([N+](=O)[O-])c1O	-10.6%	–
CC(Cl)Cl	4.37%	–
Clc1ccc(C2(Cn3cncn3)CC(Br)CO2)c(Cl)c1 (stereo not given)	-10.2%	–
CCOP(=S)(OCC)SCSCC	3.5%	–
O=[Se]=O	-10.7%	–
CN(N=O)c1ccc([N+](=O)[O-])cc1	3.29%	–
CCC(C)(NC(=O)c1cc(Cl)c(C)c(Cl)c1)C(=O)CCl (stereo not given)	-13.4% [at 95.3 µM]	–
O=C(NCc1cccnc1)Nc1ccc([N+](=O)[O-])cc1	-2.5%	–
CCOP(=S)(OCC)SCn1nnc2ccccc2c1=O	-11.1%	–
Cc1ccccc1CCl	-1.55%	–
CNC(C)Cc1ccccc1OC (stereo not given)	1.14%	–
O=C1c2ccccc2C(=O)C1C(=O)C(c1ccccc1)c1ccccc1	-3.45%	–
O=C(O)C(F)(F)C(F)(F)C(F)(F)C(F)(F)C(F)(F)C(F)(F)C(F)(F)C(F)(F)C(F)(F)C(F)(F)F	-1.8%	–
Clc1cccc2ccccc12	2.57%	–
C=CC(=O)NCNC(=O)C=C	5.76%	–
[CH3][Sn]([CH3])([Cl])[Cl]	–	inactive
C=CC(=O)OCC(C)C	1.25%	–
COC(N)=O	-1.88%	–
CCOP(=O)(OCC)Oc1ccc([N+](=O)[O-])cc1	–	inactive
